Screens (PubChem)
An excerpt weighted towards active compounds, which were near 2% of everything screened.
EP2 mod – EP2 receptor (human) modulation; EP2-expressing cells, cAMP HTRF FRET, PGE2 co-stimulation; induction, % at 25 µM; 0.83% of 260,000 active; AID 940;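 active means compounds whose cAMP rise, as percent of the full-agonist control response, exceeds 60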;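 further: rat C6 glioma line stably carrying human EP2 under a CMV promoter; the protocol text gives 20 µM as final concentration; 100% = response of wells given 1 µM PGE2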
Target sequence (P43116 whole entry, looked up): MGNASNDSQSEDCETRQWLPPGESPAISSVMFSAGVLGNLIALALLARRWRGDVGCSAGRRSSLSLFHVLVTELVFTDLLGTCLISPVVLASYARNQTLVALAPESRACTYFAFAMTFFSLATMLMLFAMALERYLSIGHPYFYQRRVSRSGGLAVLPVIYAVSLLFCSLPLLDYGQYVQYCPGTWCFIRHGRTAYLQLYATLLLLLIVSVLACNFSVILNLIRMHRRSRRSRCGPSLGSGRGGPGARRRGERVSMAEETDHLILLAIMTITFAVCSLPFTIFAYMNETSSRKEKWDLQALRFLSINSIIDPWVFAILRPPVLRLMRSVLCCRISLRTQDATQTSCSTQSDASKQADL
CHT block – inhibitors of human choline transporter CHT; Q9GZV3; CHT-expressing cells, membrane potential dye, choline response; stronger effect = lower value; B-score at 10 µM; 0.86% of 310,000 active; AID 488975;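 active means B-score over 3 SD under the library average, and starting fluorescence ratio not unusually high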;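 further: choline stimulus applied at its EC90 after an EC20 pre-addition; B-score computed on integrated fluorescence ratio after choline addition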
EP2 antag – blocks the human prostaglandin E2 receptor EP2; C6 glioma cells expressing human EP2, cAMP TR-FRET; cells stimulated with saturating PGE2; inhibition, % at 25 µM; 0.52% of 260,000 active; AID 1422;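 active means percent inhibition above 40 after rounding to a whole number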;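 further: rat C6 glioma host cells with rolipram phosphodiesterase inhibitor present; the protocol text gives 20 µM as final concentration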
CHT allo act – allosteric activators of human choline transporter CHT; Q9GZV3; CHT-expressing cells, membrane potential dye, choline EC20; stronger effect = higher value; LV-AA mutant CHT in HEK293 cells; B-score at 10 µM; 0.49% of 310,000 active;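 active means initial fluorescence not abnormally high and integrated response B-score, plate-corrected, over 3 SD above library mean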
CHT activ conf – confirmation of human choline transporter (CHT) activators | CHT-expressing cells, membrane potential dye fluorescence (FDSS); % of choline EC20–EC90 response window; HEK293 expressing CHT LV-AA mutant; choline added at its EC20 | 91% of 2,500 active | shares compounds with CHT allo act | activation, % at 10 µM;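 active means primary screen active, with duplicate mean activation above negative control mean plus 3 SD, cut at about 11% in these data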
HEK293 MP dye – counter-screen for CHT activators: effect in parental HEK293 cells; membrane potential dye fluorescence (FDSS); measured after EC20 choline addition; shares compounds with CHT allo act; ratio readout change at 10 µM, hits read low; 62% of 2,500 active; AID 623908;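 active means duplicate-averaged ratio beyond 3 SD from buffer wells, up or down, though filed actives are nearly all decreases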
* hit, by the source's call.

Nc1nnc(-c2ccc(F)cc2)s1 was read as EP2 mod 27, CHT block inactive, EP2 antag 2 and CHT allo act inactive.
For CCOC(=O)c1cc2c(=O)n3ccccc3nc2n(Cc2ccco2)c1=NC(=O)c1ccc(OC)cc1OC the results were EP2 mod -40, CHT block inactive, EP2 antag 14, CHT allo act inactive, CHT activ conf 21* and HEK293 MP dye -26*.
`Cc1cc(=O)[nH]c(SCC(=O)Nc2ccnc3ccccc23)n1` gave EP2 mod 3, CHT block inactive, EP2 antag 7, CHT allo act inactive, CHT activ conf 31* and HEK293 MP dye -51*.
For CCCCCCn1c(CN2CCN(C(=O)c3ccco3)CC2)nc2c1c(=O)n(C)c(=O)n2C the results were EP2 mod 21, CHT block inactive, EP2 antag 9 and CHT allo act inactive.
Screening O=C(Nc1ccc2ncccc2c1)c1cccs1 returned EP2 mod -18 and EP2 antag 8.
For Cc1cccn2c(=O)c3cc(C(=O)NC4CCCC4)c(=N)n(C4CCCC4)c3nc12 the results were EP2 mod -5, CHT block inactive, EP2 antag 5, CHT allo act inactive, CHT activ conf 34* and HEK293 MP dye -39*.
Cc1ccc(Nc2nc(-c3ccccn3)cs2)nc1 was read as EP2 mod -108 and EP2 antag 17.
Cc1nn(CC(=O)Nc2ccccc2-c2ccccc2)c(=O)c2cc3occc3n12 was read as EP2 mod 7 and EP2 antag 5.
For O=C1OCCC1Sc1nnc(-c2ccccc2Br)n1Cc1ccccc1 (stereo unspecified) the results were EP2 mod 23, CHT block inactive, EP2 antag 10 and CHT allo act inactive.
O=C(NC1CCCC1)C(c1ccncc1)N(Cc1ccccc1)C(=O)c1ccc(-c2ccccc2)[nH]1 (stereo unspecified) was read as EP2 mod 14, CHT block inactive, EP2 antag 5 and CHT allo act inactive.
`CCN1CCN(c2nc3c(C)cccn3c(=O)c2/C=C(\C#N)C(=O)NCCOC)CC1` gave CHT block inactive, CHT allo act 8.7*, CHT activ conf 60* and HEK293 MP dye -62*.
`CCn1c2c(c(=N)c3c1CCC3)CCCC2` gave EP2 mod 2, CHT block inactive, EP2 antag 3, CHT allo act 9.3*, CHT activ conf 68* and HEK293 MP dye -65*.
O=C(c1cc([N+](=O)[O-])ccc1N1CCOCC1)N1CCN(c2ccccc2)CC1 was read as CHT block inactive, CHT allo act 12*, CHT activ conf 48* and HEK293 MP dye inactive.
For Cc1cc(C)n2nc(C(=O)N/N=C/c3ccc(O)cc3)nc2n1 the results were EP2 mod 21, CHT block inactive, EP2 antag 14, CHT allo act 6.5*, CHT activ conf 30* and HEK293 MP dye -24*.
`O=C(NCc1ccccc1F)c1cn(C[C@H]2CCCN(C(=O)c3cccs3)C2)nn1` gave EP2 mod -6 and EP2 antag 11.
`COc1ccc(C(c2nnnn2C(C)(C)C)N2CCN(c3cccc(C)c3C)CC2)cc1OC` (stereo unspecified) gave EP2 mod 24 and EP2 antag 14.
`CCc1ccccc1NC(=O)CSc1nnc(-c2ccco2)n1C` gave EP2 mod -48 and EP2 antag 8.
For Cc1ccc(SC(C)C(=O)Nc2ccccc2-c2ccccc2)cc1 (stereo unspecified) the results were EP2 mod 34, CHT block inactive, EP2 antag 11, CHT allo act inactive, CHT activ conf 7 and HEK293 MP dye inactive.
`Fc1ccc(-c2cc3nc4c(c(NCCc5ccccn5)n3n2)CCC4)cc1` gave EP2 mod 19 and EP2 antag 6.
CCN(C(=O)c1cccc(S(=O)(=O)N(C)C)c1)C12CC3CC(CC(C3)C1)C2 was read as CHT block inactive, CHT allo act 9.7*, CHT activ conf 14* and HEK293 MP dye inactive.
For COc1ccc(CN(CCCn2ccnc2)Cc2c(C)oc3ccccc23)cc1 the results were EP2 mod 1 and EP2 antag 11.
